Assay results reported in PubChem BioAssay (NCI).
About 79,000 compounds went through this panel and 15% of them were active in at least one assay; those are over-represented in the sample as a whole. Rule as the data show it: active = growth inhibition above about 70%; inactive = the rest.

Assays:
[1] = NCI Yeast Anticancer Drug Screen. Data for the rad50 strain (AID 155);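 also: 0% = growth of vehicle-only cultures of the same strain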; conditions: S. cerevisiae rad50 strain growth inhibition; at 50.0 µM; hits give high values
Outline: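 Vehicle-treated cultures provide the reference for the growth inhibition reported for compound-exposed, repair-deficient yeast.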

[2] = NCI Yeast Anticancer Drug Screen. Data for the mec2-1 strain (AID 157); conditions: S. cerevisiae mec2-1 strain, at 50.0 µM, hits give high values
Outline: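 Each compound was tested on mec2-1 yeast, a strain altered in DNA damage repair or cell cycle control. Growth inhibition is reported relative to vehicle.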

[3] = NCI Yeast Anticancer Drug Screen. Data for the sgs1 mgt1 strain (AID 161);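 also: 0% = growth of cultures given vehicle only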; conditions: S. cerevisiae sgs1 mgt1 strain, at 50.0 µM, hits give high values
Outline: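 Test agents were incubated with a DNA-repair-mutant yeast strain. Growth was then read and compared against vehicle-treated controls.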

[4] = NCI Yeast Anticancer Drug Screen. Data for the cln2 rad14 strain (AID 165);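 also: 0% = growth equal to vehicle treated cultures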; conditions: S. cerevisiae cln2 rad14 strain, at 50.0 µM, hits give high values
Outline: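 Test compounds were added to cln2 rad14 yeast cultures; inhibition of growth was then determined by comparison with vehicle treatment.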

[5] = NCI Yeast Anticancer Drug Screen. Data for the bub3 strain (AID 167); conditions: S. cerevisiae bub3 mutant strain, at 50.0 µM, hits give high values
Outline: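 Mutant yeast screening strain plus compound; vehicle-treated cultures serve as the 0% inhibition reference.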

[6] = NCI Yeast Anticancer Drug Screen. Data for the mlh1 rad18 strain (AID 175); conditions: S. cerevisiae mlh1 rad18 strain growth inhibition; at 50.0 µM; hits give high values
Outline: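 Inhibition values reflect reduced growth of mutant yeast versus vehicle-treated controls following compound exposure; the mutations affect DNA damage repair.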

Measured: growth inhibition

Cc1n[nH]c(=S)n1NC=O
inactive: [1] -12.3% | [2] -6.3% | [3] -4.7% | [4] -20.2% | [5] -4.95% | [6] -15.8%

CSc1n[nH]c(N)c1C(=O)Nc1ccc(C)cc1
inactive: [1] 19.9% | [2] 10.8% | [3] 39.5% | [4] 22.4% | [5] 49.2% | [6] 10.6%

Cc1ccc(N2C3=C(CC4=C2CC(C)(C)CC4=O)C(=O)CC(C)(C)C3)cc1
inactive: [1] -29.6% | [2] -25.1% | [3] -21.1% | [4] -15.9% | [5] -33.8% | [6] -24.9%

CCOC(=O)c1c(/N=C/c2ccc3c(c2)OCO3)sc2c1CCCC2
inactive: [1] 7.7% | [2] -23.3% | [3] 17.8% | [4] 11.8% | [5] 11.3% | [6] 3.2%

CN(C)C(=O)C1CCNCC1
inactive: [1] 2.5% | [2] -2.1% | [3] -4.15% | [4] -9.5% | [5] -11.3% | [6] 3.45%

C[Si](C)(C)O/C=C1/CCOC1=O
inactive: [1] 46.9% | [2] 45.7% | [3] -13.9% | [4] -6.5% | [5] -39.8% | [6] -45%

CCOC(=O)c1[nH]c(-c2ccc(OC)cc2)c(C(=O)OCC)c1-c1ccccc1
inactive: [1] 38.6% | [2] -4.7% | [3] 28.8% | [4] -0.2% | [5] 3.05% | [6] 24.1%

C=C1CC[C@H]2C(=O)OC(c3ccoc3)C[C@]2(C)C/C=C\C=C/1C(=O)OC (stereo not given in full)
inactive: [1] -10.8% | [2] -11.7% | [3] -19.8% | [4] -6% | [5] -27.2% | [6] -22.6%

COCC(=O)c1ccccc1
inactive: [1] 14.3% | [2] 1.7% | [3] 5.3% | [4] 6% | [5] -0.65% | [6] 32.9%

CC(=O)OC1CCC2(C)C(CCC3C2CCC2(C)C(c4cccc(=O)o4)CCC32)C1 (stereo not given)
inactive: [1] 22.5% | [2] 8.9% | [3] 11.4% | [4] 14.8% | [5] 0.35% | [6] 2.3%

CC(=O)NNc1nc(C)c(C(/C=C/c2ccc(NC(C)=O)cc2)=N/NS(=O)(=O)c2ccc(C)cc2)s1
inactive: [1] -6.75% | [2] -23.8% | [3] 3.15% | [4] -6.2% | [5] 6.35% | [6] -21.4%

OCCOc1ccccc1-c1ccccc1
inactive: [1] -28.6% | [2] -14.3% | [3] -15.5% | [4] -14% | [5] -29.5% | [6] -7.65%

CC(C)Cn1cnc2c(SCc3ccccn3)nc(N)nc21
inactive: [1] -6.45% | [2] -17.4% | [3] -10.2% | [4] -30.6% | [5] -48.5% | [6] -17.4%

COc1ccc(NC(=O)C(=O)Cc2nc3ccc([N+](=O)[O-])cc3[nH]c2=O)c(OC)c1
inactive: [1] 9.85% | [2] 14.7% | [3] -3.7% | [4] 3.95% | [5] 6.15% | [6] 22.6%

COc1ccccc1/C=C1\CCC(CCN(C)C)(C2=CCCC2)C1=O (stereo not given)
inactive: [1] -3.05% | [2] -11.8% | [3] -27.5% | [4] 11.1% | [5] -17.7% | [6] 24.4%

O=C1OC(/C=C/c2ccccc2)=NC/1=C\C=C\c1ccccc1
inactive: [1] 24.1% | [2] 14.8% | [3] 14.9% | [4] 14.2% | [5] 6.15% | [6] -1.65%

O=C(NC1CCCCC1)/C(=C\c1ccc(/C=C(/NC(=O)c2ccccc2)C(=O)NC2CCCCC2)cc1)NC(=O)c1ccccc1
inactive: [1] -9.95% | [2] -26.9% | [3] 9.5% | [4] -34.5% | [5] -22.6% | [6] -20.8%

Cc1ccc(C=C(C(=O)O)C(=O)O)o1
inactive: [1] -21.3% | [2] -29.4% | [3] -17.6% | [4] -8.05% | [5] -13.4% | [6] -56.2%

C=CCSc1nc2ccc(NC(C)=O)cc2s1
inactive: [1] 42.8% | [2] 10.2% | [3] 7.8% | [4] 19.3% | [5] 20% | [6] 16.7%

C/C(=N/Nc1ccc([N+](=O)[O-])cc1[N+](=O)[O-])C1=CCCCC1
inactive: [1] -0.2% | [2] -1.35% | [3] -0.95% | [4] -4.8% | [5] 3.15% | [6] -4.85%
